Source: PubChem BioAssay (EPA / NIEHS)
“And” between values parts separate entries of the source, which are not always exact repeats. Equal values may be shown once. Records with an inconclusive call do not appear. The source made the active and inactive calls. Rule for the calls, unless noted: active = hit-call score of the fitted dose curve at least 0.9, where 1 is the maximum; inconclusive = response in the unintended direction; inactive = score below 0.9.

Columns and labels:
[1] = system: Sodium/Iodide Symporter (NIS), SLC5A5 (gene 6528); assay: CPHEA_Stoker_NIS_Inhibition_RAIU: CPHEA's Radioactive Iodide Uptake (RAIU) Assay for Sodium/Iodide Symporter (NIS) Inhibition, Stoker and Laws Labs (AID 2283841)
Summary of the method: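 HEK293T cells stably expressing human NIS (hNIS-HEK293T-EPA) were exposed to test chemicals at 0.001–100uM (0.5% final DMSO) with 125I at a final 329pM in HBSS/10mM HEPES pH 7.4. After 2 hours at room temperature and ice-cold washes, intracellular 125I was counted as CPM and normalized to DMSO wells.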

[2] = CPHEA_Stoker_NIS_Cytotoxicity: Cytotoxicity Assessment for CPHEA's Radioactive Iodide Uptake (RAIU) Assay for Sodium/Iodide Symporter (NIS) Inhibition, Stoker and Laws Labs (AID 2283897);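 for AC50: active means loss of ATP signal versus DMSO meaning cytotoxicity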
Summary of the method: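 hNIS-HEK293T-EPA human kidney cells were exposed for 2 hours at room temperature to test chemicals (0.001–100uM, 0.5% final DMSO) in HEPES-buffered HBSS, pH 7.4. Viability was read as ATP content by luciferase bioluminescence, loss of signal versus DMSO.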

[3] = molecular target: Peroxisome proliferator-activated receptor gamma (Homo sapiens) (UniProt P37231); assay: ATG_hPPARg_XSP2: Attagene TRANS-FACTORIAL Multi-Species (XSP2) HepG2 Assay for human Peroxisome Proliferator-activated Receptor gamma (PPARg) (AID 2283829);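 note: actives raise reporter mRNA above DMSO so AC50 reflects PPARg activation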
Summary of the method: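 Human HepG2 cells carried transiently transfected Gal4 reporter units and were treated with chemical for 24 h alongside androgen-receptor stimulants (3 nM 6-alpha-fluorotestosterone, 1.5 nM norgestrel). Reporter transcripts were detected by RT-PCR with capillary electrophoresis, analysed in the positive direction against DMSO.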

[4] = molecular target: mouse Peroxisome Proliferator-activated Receptor gamma (PPARg), Pparg (gene 19016) (UniProt P37238); assay: ATG_mPPARg_XSP2: Attagene TRANS-FACTORIAL Multi-Species (XSP2) HepG2 Assay for mouse Peroxisome Proliferator-activated Receptor gamma (PPARg) (AID 2283830);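 note: hits are gains in reporter mRNA above DMSO so AC50 marks activation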
Summary of the method: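 Multiplexed TRANS reporter readout: after 24 h chemical exposure of transfected HepG2 cells (with 3 nM 6-alpha-fluorotestosterone, 1.5 nM norgestrel present), RNA reverse-transcribed, amplified, 6-FAM-labelled and resolved by capillary electrophoresis; mouse PPARg-Gal4 induction scored against DMSO.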

[5] = molecular target: Nuclear receptor subfamily 1 group I member 2 (Mus musculus) (UniProt O54915); assay: ATG_mPXR_XSP2: Attagene TRANS-FACTORIAL Multi-Species (XSP1) HepG2 Assay for mouse Pregnane X Receptor (PXR) (AID 2283831)
Summary of the method: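 Fluorescence signals from capillary electrophoresis of RT-PCR-amplified reporter mRNA give the readout, gain-of-signal versus DMSO. Transfected HepG2 cells, 24 h dosing, medium contained 3 nM 6-alpha-fluorotestosterone and 1.5 nM norgestrel.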

[6] = molecular target: zebrafish Thyroid Hormone Receptor beta (TRb), thrb (gene 30607) (UniProt Q9PVE4); assay: ATG_zfTRb_XSP2: Attagene TRANS-FACTORIAL Multi-Species (XSP1) HepG2 Assay for zebrafish Thyroid Hormone Receptor beta (TRb) (AID 2283836)
Summary of the method: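 Reporter transcripts measured by RT-PCR, 6-FAM labelling, HpaI digestion and capillary electrophoresis after 24 h chemical exposure. Human HepG2 cells carry an exogenous zebrafish TRb-GAL4 chimera; medium included 3 nM 6-alpha-fluorotestosterone plus 1.5 nM norgestrel.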

[7] = CEETOX_H295R_11DCORT_noMTC: CeeTox H295R High-throughput Steroidogenesis Assay for 11-Deoxycortisol (11DCORT), maximum tolerated concentration (MTC) filtered results only (AID 2283911; active = hit-call score of the fitted dose curve at least 0.9, where 1 is the maximum; inactive = score below 0.9); details: actives raise or lower the signal
Summary of the method: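 Forskolin-primed (10 uM, 48 h) H295R adrenal cells are dosed for 48 h at 0.1% DMSO; medium 11-deoxycortisol is quantified by LC-MS/MS against a 7-point standard curve, with activity fitted in both directions versus DMSO.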

[8] = CEETOX_H295R_OHPREG_noMTC: CeeTox H295R High-throughput Steroidogenesis Assay for OH-Pregnenolone (OHPREG), maximum tolerated concentration (MTC) filtered results only (AID 2283912; active = hit-call score of the fitted dose curve at least 0.9, where 1 is the maximum; inactive = score below 0.9); details: actives raise or lower the signal
Summary of the method: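 H295R; 10 uM forskolin 48 h pre-stim; test cpd in DMSO (0.1% final) 48 h; media MTBE-extracted, HPLC-MS/MS for OH-pregnenolone; bidirectional fit vs DMSO; no MTC (MTT) filtering.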

[9] = CEETOX_H295R_OHPROG_noMTC: CeeTox H295R High-throughput Steroidogenesis Assay for OH-Progesterone (OHPROG), maximum tolerated concentration (MTC) filtered results only (AID 2283914; active = hit-call score of the fitted dose curve at least 0.9, where 1 is the maximum; inactive = score below 0.9); details: actives raise or lower the signal
Summary of the method: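 Medium hormone measured by reverse-phase C18 HPLC with positive electrospray MS/MS after MTBE liquid-liquid extraction. Cells had 48 h forskolin (10 uM) prestimulation, then 48 h chemical dosing. Gain or loss of signal fitted relative to DMSO baseline.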

[10] = CEETOX_H295R_CORTISOL_noMTC: CeeTox H295R High-throughput Steroidogenesis Assay for Cortisol, maximum tolerated concentration (MTC) filtered results only (AID 2283916; active = hit-call score of the fitted dose curve at least 0.9, where 1 is the maximum; inactive = score below 0.9); details: actives raise or lower the signal
Summary of the method: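 H295R human adrenal cells prestimulated 48 h with 10 uM forskolin, then exposed 48 h to chemical in 0.1% DMSO; cortisol in medium quantified by HPLC-MS/MS; bidirectional fit vs DMSO baseline, concentrations not MTT-filtered for MTC.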

[11] = CEETOX_H295R_CORTIC_noMTC: CeeTox H295R High-throughput Steroidogenesis Assay for Corticosterone (CORTIC), maximum tolerated concentration (MTC) filtered results only (AID 2283917; active = hit-call score of the fitted dose curve at least 0.9, where 1 is the maximum; inactive = score below 0.9); details: actives raise or lower the signal
Summary of the method: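 Corticosterone secreted into the medium was measured by reverse-phase C18 HPLC with tandem MS after MTBE extraction. Cells (H295R) had 48 h forskolin (10 uM) stimulation before 48 h chemical exposure; gain or loss of signal was fitted relative to DMSO.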

[12] = CEETOX_H295R_DOC_noMTC: CeeTox H295R High-throughput Steroidogenesis Assay for DOC, maximum tolerated concentration (MTC) filtered results only (AID 2283918; active = hit-call score of the fitted dose curve at least 0.9, where 1 is the maximum; inactive = score below 0.9); details: actives raise or lower the signal
Summary of the method: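 H295R cells prestimulated 48 h with 10 uM forskolin, then exposed 48 h to chemical in 0.1% DMSO. 11-Deoxycorticosterone in medium measured by MTBE extraction and HPLC-MS/MS; bidirectional fit vs DMSO, no MTC filter.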

[13] = CEETOX_H295R_ESTRADIOL_noMTC: CeeTox H295R High-throughput Steroidogenesis Assay for Estradiol, maximum tolerated concentration (MTC) filtered results only (AID 2283919; active = hit-call score of the fitted dose curve at least 0.9, where 1 is the maximum; inactive = score below 0.9); details: actives raise or lower the signal
Summary of the method: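 Readout: dansyl-derivatized estradiol quantified by LC-MS/MS in medium from H295R cells dosed 48 h (0.1% DMSO) following 48 h forskolin (10 uM) prestimulation. Gain or loss of signal fitted against DMSO; no MTC filtering applied.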

[14] = molecular target: zebrafish Thyroid Hormone Receptor alpha (TRa), thraa (gene 30670) (UniProt Q98867); assay: ATG_zfTRa_XSP2: Attagene TRANS-FACTORIAL Multi-Species (XSP1) HepG2 Assay for zebrafish Thyroid Hormone Receptor alpha (TRa) (AID 2283832);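 note: actives raise zebrafish TRa-Gal4 reporter transcript above DMSO baseline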
Summary of the method: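 Chimeric zebrafish TRa-Gal4 activity read in transfected human HepG2 as GAL4-UAS reporter transcripts, 24 h post-dose, via RT-PCR with labeled primer extension and capillary electrophoresis. Medium also carries 3 nM 6-alpha-fluorotestosterone and 1.5 nM norgestrel; DMSO baseline.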

[15] = system: zebrafish Peroxisome Proliferator-activated Receptor gamma (PPARg), gene 557037; assay: ATG_zfPPARg_XSP2: Attagene TRANS-FACTORIAL Multi-Species (XSP2) HepG2 Assay for zebrafish Peroxisome Proliferator-activated Receptor gamma (PPARg) (AID 2283833);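 note: actives increase reporter signal over DMSO so AC50 reflects activation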
Summary of the method: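 HepG2, transient MRTU transfection, 24 h compound; zfPPARg-GAL4 reporter mRNA by RT-PCR + capillary electrophoresis; gain-of-signal vs DMSO.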

[16] = system: turtle Thyroid Hormone Receptor, alpha (TRa), gene 101949057; assay: ATG_trTRa_XSP2: Attagene TRANS-FACTORIAL Multi-Species (XSP1) HepG2 Assay for turtle Thyroid Hormone Receptor, alpha (TRa) (AID 2283834);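 note: hits raise reporter mRNA over the DMSO baseline so AC50 marks activators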
Summary of the method: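 Multiplexed TRANS reporter assay; HepG2 carrying NR-Gal4 constructs treated 24 h. mRNA of the GAL4-UAS reporter quantified via labelled RT-PCR fragments on a genetic analyzer, vs DMSO negative control.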

[17] = ATG_M_61_XSP2: Attagene TRANS-FACTORIAL Multi-Species (XSP2) HepG2 Assay for M61 Transcription Factor (Internal Marker) (AID 2283835; active = hit-call score of the fitted dose curve at least 0.9, where 1 is the maximum; inactive = score below 0.9;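 note: reporter mRNA of an internal background marker read by RT-PCR and capillary electrophoresis; active means a rise in signal above the DMSO baseline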)
Summary of the method: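 Transient MRTU transfection of human HepG2; 24 h chemical dosing with 3 nM 6-alpha-fluorotestosterone + 1.5 nM norgestrel added for AR stimulation. RNA isolated, RT, PCR, FAM-labelled, HpaI cut, CE read. Positive direction vs DMSO.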

[18] = ATG_XTT_Cytotoxicity_XSP2: Cytotoxicity Assessment in the Attagene TRANS-FACTORIAL Multi-Species (XSP2) HepG2 Assay (AID 2283837)
Summary of the method: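 XTT-based cell number read-out in human HepG2 liver cells carrying transfected reporter units, measured 24 h after chemical dosing. Activity is signal loss versus DMSO baseline.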

[19] = molecular target: human Thyroid hormone Receptor alpha (TRa), THRA (gene 7067) (UniProt P10827); assay: ATG_hTRa_XSP2: Attagene TRANS-FACTORIAL Multi-Species (XSP2) HepG2 Assay for human Thyroid hormone Receptor alpha (TRa) (AID 2283838)
Summary of the method: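 Reporter transcripts were read by RT-PCR with fluorescent primer extension, HpaI digestion and capillary electrophoresis. These came from HepG2 cells carrying multiplexed TRa-Gal4 TRANS constructs, harvested 24 hours after dosing. The medium also held 6-alpha-fluorotestosterone (3 nM) and norgestrel (1.5 nM), and increases were fitted against DMSO.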

[20] = molecular target: frog Thyroid hormone Receptor alpha (TRa), thra-a (gene 397942) (UniProt P15204); assay: ATG_frTRa_XSP2: Attagene TRANS-FACTORIAL Multi-Species (XSP2) HepG2 Assay for frog Thyroid hormone Receptor alpha (TRa) (AID 2283839)
Summary of the method: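 Chimeric frog TRα-GAL4 activity in human liver cells measures reporter transcript induction 24 h post-dose. Detection uses RT-PCR, HpaI-digested labelled products and fluorescence capillary electrophoresis; DMSO serves as negative control.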

Chain of zebrafish Thyroid Hormone Receptor beta (TRb), thrb (gene 30607) (Q9PVE4 whole entry, looked up, the tested form may be a part): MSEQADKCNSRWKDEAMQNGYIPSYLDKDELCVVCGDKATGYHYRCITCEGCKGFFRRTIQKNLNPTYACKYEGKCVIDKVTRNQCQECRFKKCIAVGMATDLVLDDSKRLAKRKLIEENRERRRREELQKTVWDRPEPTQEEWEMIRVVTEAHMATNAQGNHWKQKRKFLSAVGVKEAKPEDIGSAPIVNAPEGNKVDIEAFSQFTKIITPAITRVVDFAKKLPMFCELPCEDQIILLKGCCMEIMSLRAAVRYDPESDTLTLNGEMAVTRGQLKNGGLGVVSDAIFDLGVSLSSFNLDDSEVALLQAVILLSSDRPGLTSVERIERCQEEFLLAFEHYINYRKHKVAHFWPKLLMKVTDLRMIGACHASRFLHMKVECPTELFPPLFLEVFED
Chain of Peroxisome proliferator-activated receptor gamma (Homo sapiens) (P37231 whole entry, looked up, the tested form may be a part): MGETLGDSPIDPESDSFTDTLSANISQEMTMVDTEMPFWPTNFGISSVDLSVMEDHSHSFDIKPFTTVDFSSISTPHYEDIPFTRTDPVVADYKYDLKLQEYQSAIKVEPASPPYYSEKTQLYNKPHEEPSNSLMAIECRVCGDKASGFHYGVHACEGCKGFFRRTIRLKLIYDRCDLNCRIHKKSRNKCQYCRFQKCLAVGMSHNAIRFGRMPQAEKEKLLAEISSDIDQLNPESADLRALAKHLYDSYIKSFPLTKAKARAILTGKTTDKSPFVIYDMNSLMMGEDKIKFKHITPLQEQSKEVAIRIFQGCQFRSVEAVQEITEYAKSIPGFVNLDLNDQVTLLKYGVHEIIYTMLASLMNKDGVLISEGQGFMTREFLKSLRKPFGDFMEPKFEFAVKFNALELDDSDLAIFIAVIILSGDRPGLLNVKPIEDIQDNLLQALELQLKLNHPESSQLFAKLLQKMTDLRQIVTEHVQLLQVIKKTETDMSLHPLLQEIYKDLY
Chain of mouse Peroxisome Proliferator-activated Receptor gamma (PPARg), Pparg (gene 19016) (P37238 whole entry, looked up, the tested form may be a part): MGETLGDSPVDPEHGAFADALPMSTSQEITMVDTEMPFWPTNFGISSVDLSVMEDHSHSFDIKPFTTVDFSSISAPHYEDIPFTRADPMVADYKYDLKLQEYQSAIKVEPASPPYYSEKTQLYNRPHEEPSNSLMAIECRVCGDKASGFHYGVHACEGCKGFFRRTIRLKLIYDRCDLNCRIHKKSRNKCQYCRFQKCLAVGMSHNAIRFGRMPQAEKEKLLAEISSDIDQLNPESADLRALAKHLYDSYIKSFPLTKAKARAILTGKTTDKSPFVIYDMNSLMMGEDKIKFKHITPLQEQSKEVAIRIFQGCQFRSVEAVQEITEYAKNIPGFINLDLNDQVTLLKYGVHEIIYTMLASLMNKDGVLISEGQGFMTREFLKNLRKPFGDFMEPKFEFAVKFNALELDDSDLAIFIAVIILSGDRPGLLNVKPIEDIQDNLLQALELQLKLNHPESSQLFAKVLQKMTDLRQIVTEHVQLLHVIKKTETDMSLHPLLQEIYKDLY
Chain of frog Thyroid hormone Receptor alpha (TRa), thra-a (gene 397942) (P15204 whole entry, looked up, the tested form may be a part): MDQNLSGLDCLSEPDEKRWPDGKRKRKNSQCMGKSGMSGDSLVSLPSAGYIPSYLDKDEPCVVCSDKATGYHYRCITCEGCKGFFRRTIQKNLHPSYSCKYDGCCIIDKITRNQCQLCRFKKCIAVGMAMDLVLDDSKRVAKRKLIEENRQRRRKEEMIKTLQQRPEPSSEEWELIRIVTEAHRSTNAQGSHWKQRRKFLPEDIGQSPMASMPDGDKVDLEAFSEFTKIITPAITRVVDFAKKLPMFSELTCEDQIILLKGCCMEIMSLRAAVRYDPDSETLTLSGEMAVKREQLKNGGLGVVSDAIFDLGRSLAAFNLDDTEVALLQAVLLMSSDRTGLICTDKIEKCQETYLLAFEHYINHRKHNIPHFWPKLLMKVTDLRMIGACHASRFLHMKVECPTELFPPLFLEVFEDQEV
Chain of Nuclear receptor subfamily 1 group I member 2 (Mus musculus) (O54915 whole entry, looked up): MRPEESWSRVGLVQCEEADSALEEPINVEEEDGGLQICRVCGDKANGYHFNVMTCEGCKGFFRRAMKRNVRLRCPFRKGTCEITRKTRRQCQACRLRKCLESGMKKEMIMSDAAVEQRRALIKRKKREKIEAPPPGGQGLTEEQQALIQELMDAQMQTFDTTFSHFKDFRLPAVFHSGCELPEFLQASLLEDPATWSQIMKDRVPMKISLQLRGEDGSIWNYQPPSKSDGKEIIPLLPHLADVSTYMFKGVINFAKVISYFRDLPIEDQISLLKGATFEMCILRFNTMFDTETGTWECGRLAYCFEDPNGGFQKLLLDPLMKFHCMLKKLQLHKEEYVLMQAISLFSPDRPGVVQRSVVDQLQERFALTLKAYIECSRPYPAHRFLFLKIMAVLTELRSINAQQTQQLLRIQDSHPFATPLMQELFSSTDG
Chain of zebrafish Thyroid Hormone Receptor alpha (TRa), thraa (gene 30670) (Q98867 whole entry, looked up, the tested form may be a part): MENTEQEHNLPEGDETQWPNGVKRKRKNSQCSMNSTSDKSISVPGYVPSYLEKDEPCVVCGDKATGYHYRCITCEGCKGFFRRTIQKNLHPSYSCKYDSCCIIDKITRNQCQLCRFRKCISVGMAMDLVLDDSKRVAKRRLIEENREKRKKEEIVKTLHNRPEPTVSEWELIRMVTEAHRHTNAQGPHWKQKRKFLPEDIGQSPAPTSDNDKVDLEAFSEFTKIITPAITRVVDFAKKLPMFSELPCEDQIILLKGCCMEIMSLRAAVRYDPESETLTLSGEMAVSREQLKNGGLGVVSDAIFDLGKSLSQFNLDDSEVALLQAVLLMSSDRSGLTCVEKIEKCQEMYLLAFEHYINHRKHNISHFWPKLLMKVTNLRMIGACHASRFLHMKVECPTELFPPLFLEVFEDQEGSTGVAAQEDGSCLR
Chain of human Thyroid hormone Receptor alpha (TRa), THRA (gene 7067) (P10827 whole entry, looked up, the tested form may be a part): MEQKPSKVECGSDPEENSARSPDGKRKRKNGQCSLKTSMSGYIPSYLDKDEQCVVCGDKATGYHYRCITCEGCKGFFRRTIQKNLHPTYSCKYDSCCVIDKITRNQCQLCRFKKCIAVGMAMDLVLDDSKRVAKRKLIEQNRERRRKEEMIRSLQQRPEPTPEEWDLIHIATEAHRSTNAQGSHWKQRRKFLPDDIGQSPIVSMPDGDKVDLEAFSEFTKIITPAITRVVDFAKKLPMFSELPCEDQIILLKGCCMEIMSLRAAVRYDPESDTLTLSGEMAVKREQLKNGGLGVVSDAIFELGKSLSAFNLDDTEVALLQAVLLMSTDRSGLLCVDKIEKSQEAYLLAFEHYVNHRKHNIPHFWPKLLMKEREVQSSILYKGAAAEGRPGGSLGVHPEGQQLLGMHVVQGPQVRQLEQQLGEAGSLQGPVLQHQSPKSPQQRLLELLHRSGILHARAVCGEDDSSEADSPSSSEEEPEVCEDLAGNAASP

Structure (SMILES): COc1nn(CSP(=S)(OC)OC)c(=O)s1
- outcome [1]: inactive
- outcome [2]: inactive

Structure (SMILES): CC(C)OC(=O)Nc1cccc(Cl)c1
- outcome [1]: inactive
- outcome [2]: inactive

Structure (SMILES): CCOCN(C(=O)CCl)c1c(C)cccc1CC
- AC50 [3]: 1.01 µM (active)
- AC50 [4]: 2.14 µM (active)
- AC50 [5]: 5.1 µM (active)
- outcome [6]: inactive

Structure (SMILES): ClC1C(Cl)C(Cl)C(Cl)C(Cl)C1Cl (stereo not drawn)
- outcome [1]: inactive
- outcome [2]: inactive

Structure (SMILES): O=C(Nc1ccccc1)Nc1cnns1
- outcome [1]: inactive
- AC50 [7]: 35.2 µM (active)
- AC50 [8]: 14.3 µM (active)
- AC50 [9]: 37.8 µM (active)
- AC50 [10]: 41.7 µM (active)
- AC50 [11]: 31.8 µM (active)
- AC50 [12]: 25.4 µM (active)
- outcome [13]: inactive

Structure (SMILES): CC(C)(C)C(O)/C(=C\c1ccc(Cl)cc1Cl)n1cncn1 (stereo not drawn)
- AC50 [3]: 46.7 µM (active) and 47.6 µM (active)
- AC50 [4]: 33.4 µM (active) and 20.8 µM (active)
- AC50 [5]: 1.24 µM (active) and 1.41 µM (active)
- outcome [14]: inactive
- outcome [15]: inactive
- outcome [16]: inactive
- outcome [17]: inactive
- outcome [6]: inactive
- AC50 [18]: 100 µM (active)
- outcome [19]: inactive
- outcome [20]: inactive
- AC50 [1]: 35.9 µM (active)
- AC50 [2]: 50 µM (active)

Structure (SMILES): CCC(C)Nc1c([N+](=O)[O-])cc(C(C)(C)C)cc1[N+](=O)[O-] (stereo not drawn)
- outcome [1]: inactive
- outcome [2]: inactive

Structure (SMILES): O=C(O)C(F)(F)C(F)(F)C(F)(F)C(F)(F)C(F)(F)C(F)(F)C(F)(F)F
- outcome [15]: inactive
- outcome [17]: inactive
- outcome [6]: inactive
- outcome [20]: inactive
- outcome [1]: inactive
